SMILES strings stand for the structures. Activity calls are given as the source filed them.

Experiment [1] in a line: binders of probe aFSTL3 on microarray, primary screen, stem cell growth factor project, biochemical, small-molecule microarray, fluorescence 635/667 (AID 1064).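 Note: measures binding of the biotinylated anti-FSTL3 antibody to printed compounds.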 The note with it: higher = more signal.
The nature of experiment [2]: binders from COS7 lysate, DM2A8 probe, primary screen, torsin A project, cell lysate, small-molecule microarray, fluorescence 635/667 (AID 1065). The note with it: higher = more signal, COS7 lysate expressing mutant human TOR1A.
A short description of experiment [3]: binders of probe aFGF2 on microarray, primary screen, stem cell growth factor project, biochemical, small-molecule microarray, fluorescence 635/667 (AID 1067).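 Note: measures binding of biotinylated aFGF2 protein to printed compounds on slides; z-score merges feature fluorescence and signal-to-noise across triplicate slides.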 The note with it: higher = more signal.
Experiment [4] in a line: binders of probe aFGF10 on microarray, primary screen, stem cell growth factor project, biochemical, small-molecule microarray, fluorescence 635/667 (AID 1071).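 Note: score merges 667 nm spot intensity and signal to noise from triplicate slides.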 The note with it: higher = more signal.
Experiment [5] concerns the target Neurogenic locus notch homolog protein 2 (Homo sapiens) (UniProt Q04721). Nature of the experiment: Notch2 binders on small-molecule microarrays, primary screen, biochemical, small-molecule microarray, 635 nm fluorescence, stem cell growth factors (AID 1073). The note with it: Notch2 binding, higher = more signal.
Experiment [6] deals with Pro-neuregulin-1, membrane-bound isoform (Homo sapiens) (UniProt Q02297). Description: NRG1 binders on small-molecule microarrays, primary screen, psychiatric disease protein project, biochemical, small-molecule microarray, fluorescence 635/667 (AID 1075).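 Note: score combines 667 nm spot fluorescence with signal to noise.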 The note with it: NRG1 binding, 635 nm fluorescence, higher = more signal.
Sequence of Pro-neuregulin-1, membrane-bound isoform (Homo sapiens) (Q02297 whole entry, looked up, the tested form may be a part, canonical isoform): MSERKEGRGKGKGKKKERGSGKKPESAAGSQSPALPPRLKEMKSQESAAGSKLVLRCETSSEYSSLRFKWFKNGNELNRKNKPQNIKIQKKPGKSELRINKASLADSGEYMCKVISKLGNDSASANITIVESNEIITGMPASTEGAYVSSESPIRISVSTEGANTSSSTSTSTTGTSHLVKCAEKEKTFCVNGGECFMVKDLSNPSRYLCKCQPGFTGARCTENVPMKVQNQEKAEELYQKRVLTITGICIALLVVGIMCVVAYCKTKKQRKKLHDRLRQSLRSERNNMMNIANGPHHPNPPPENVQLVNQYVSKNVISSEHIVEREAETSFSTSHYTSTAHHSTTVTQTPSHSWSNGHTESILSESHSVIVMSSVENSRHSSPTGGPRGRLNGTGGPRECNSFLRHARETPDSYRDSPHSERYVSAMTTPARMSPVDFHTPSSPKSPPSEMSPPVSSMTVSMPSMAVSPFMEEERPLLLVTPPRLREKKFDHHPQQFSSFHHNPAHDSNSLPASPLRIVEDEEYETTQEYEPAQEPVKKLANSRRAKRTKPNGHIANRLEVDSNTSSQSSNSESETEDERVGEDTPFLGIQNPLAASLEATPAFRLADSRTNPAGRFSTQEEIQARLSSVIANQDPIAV
Experiment [7] has as its system Neuregulin-1 EGF-like domain. Nature of the experiment: binders of neuregulin-1 EGF-like domain, primary screen, biochemical, small-molecule microarray, 635 nm fluorescence (AID 1081).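 Note: binding of the protein to compounds printed on small-molecule microarray slides.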 The note with it: small-molecule microarray binding, higher = more signal.
A short description of experiment [8]: FRG1 promoter luciferase signal modulators, primary screen, FRG1 inhibition for FSHD, cell-based, C2C12 myotubes, firefly/Renilla luciferase, luminescence (AID 1084). The note with it: higher = more signal, called active from +8 up or from −8 down.
Experiment [9] in a line: binders of probe aFST on microarray, primary screen, stem cell growth factor project, biochemical, small-molecule microarray, fluorescence 635/667 (AID 1086).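 Note: score merges 667 nm fluorescence with signal-to-noise of each printed compound spot.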 The note with it: higher = more signal.
Experiment [10] can be described thus: binders of probe aHhip on microarray, primary screen, stem cell growth factor project, biochemical, small-molecule microarray, fluorescence 635/667 (AID 1087).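 Note: score merges spot fluorescence at 667nm with spot signal to noise ratio.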 The note with it: higher = more signal.
The test system of experiment [11] is PRMT1 (protein arginine N-methyltransferase 1). Description: PRMT1 binders on small-molecule microarrays, primary screen, biochemical, small-molecule microarray, 635 nm fluorescence (AID 1088).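 Note: binding of Prmt1 protein to compounds spotted on small-molecule microarray slides.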 The note with it: small-molecule microarray binding, higher = more signal.
Experiment [12] can be described thus: yeast growth modulation, basal conditions, primary screen, YJM789 clinical isolate, OD600, 24 h (AID 1089).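 Note: growth of clinical yeast isolate S. cerevisiae YJM 789 seeded 1000 cells per well; test concentration not given here.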 The note with it: S. cerevisiae YJM789 growth, higher = more signal, called active from +8 up or from −8 down.
The nature of experiment [13]: fission yeast growth modulation, primary screen, strain 972, OD600, 24 h, no modulator (AID 1090).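 Note: basal condition with compound alone and no growth modifier present; test concentration not given here.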 The note with it: S. pombe 972 growth, higher = more signal, called active from +8 up or from −8 down.
Experiment [14] can be described thus: S. cerevisiae growth modulation with rapamycin, primary screen, strain BY4716, OD600, 96 h (AID 1091). Note: test concentration not given here. The note with it: higher = more signal, called active from +8 up or from −8 down.
Experiment [15] deals with Torsin-1A-interacting protein 2 (Homo sapiens) (UniProt Q8NFQ8). Nature of the experiment: LULL1 binders on small-molecule microarray, primary screen, cell lysate, human LULL1 lysate, 635/667 nm fluorescence (AID 1092).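 Note: probe is lysate of COS7 cells overexpressing human LULL1; score merges per-feature 667 nm fluorescence with signal-to-noise.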 The note with it: hLULL1 lysate binding, 635 nm fluorescence, higher = more signal.
Sequence of Torsin-1A-interacting protein 2 (Homo sapiens) (Q8NFQ8 whole entry, looked up): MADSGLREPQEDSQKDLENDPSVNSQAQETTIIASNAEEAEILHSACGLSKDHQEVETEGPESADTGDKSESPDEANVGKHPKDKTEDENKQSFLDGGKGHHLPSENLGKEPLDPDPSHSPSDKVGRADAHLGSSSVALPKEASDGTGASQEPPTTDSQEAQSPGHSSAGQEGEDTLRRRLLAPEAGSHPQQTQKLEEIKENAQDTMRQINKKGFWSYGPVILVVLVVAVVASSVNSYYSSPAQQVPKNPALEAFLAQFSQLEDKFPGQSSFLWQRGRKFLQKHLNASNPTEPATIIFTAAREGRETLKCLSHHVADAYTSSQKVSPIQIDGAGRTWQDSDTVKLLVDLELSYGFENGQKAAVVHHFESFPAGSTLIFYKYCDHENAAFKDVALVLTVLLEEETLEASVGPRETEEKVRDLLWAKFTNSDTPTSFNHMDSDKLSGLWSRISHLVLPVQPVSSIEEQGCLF
Experiment [16] in a line: E. coli growth modulation, two-sided OD650, primary screen, E. coli filamentation project, strain DRC41, 24 h (AID 1093).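 Note: MC1000 strain lacking acrAB efflux and sulA so SOS filamentation is blocked; test concentration not given here.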 The note with it: OD650, 24 h, higher = more signal, called active from +8 up or from −8 down.
Experiment [17] can be described thus: small-molecule microarray binders of probe aLefty2, primary screen, biochemical, biotinylated probe, 635/667 nm fluorescence (AID 1094).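 Note: score merges spot fluorescence near 667 nm with spot signal-to-noise ratio.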 The note with it: higher = more signal.
The test system of experiment [18] is Noggin (protein binding on small-molecule microarray). Description: Noggin binders on small-molecule microarray, primary screen, biochemical, 635/667 nm fluorescence (AID 1095).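 Note: score merges 667 nm feature fluorescence with signal to noise over triplicate slides.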 The note with it: 635 nm fluorescence, higher = more signal.
The target of experiment [19] is Neurogenic locus notch homolog protein 3 (Homo sapiens) (UniProt Q9UM47). Nature of the experiment: NOTCH3 binders on small-molecule microarray, primary screen, biochemical, 635/667 nm fluorescence (AID 1096). The note with it: NOTCH3 binding, 635 nm fluorescence, higher = more signal.
Experiment [20] is described as follows: small-molecule microarray binders of probe aEGFR, primary screen, biochemical, biotinylated probe, 635/667 nm fluorescence (AID 1097).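 Note: probe is a biotinylated anti-EGFR antibody binding compounds printed on slides; score combines fluorescence near 667 nm and signal to noise of each spot.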 The note with it: higher = more signal.

Sequence of Neurogenic locus notch homolog protein 2 (Homo sapiens) (Q04721 whole entry, looked up, canonical isoform): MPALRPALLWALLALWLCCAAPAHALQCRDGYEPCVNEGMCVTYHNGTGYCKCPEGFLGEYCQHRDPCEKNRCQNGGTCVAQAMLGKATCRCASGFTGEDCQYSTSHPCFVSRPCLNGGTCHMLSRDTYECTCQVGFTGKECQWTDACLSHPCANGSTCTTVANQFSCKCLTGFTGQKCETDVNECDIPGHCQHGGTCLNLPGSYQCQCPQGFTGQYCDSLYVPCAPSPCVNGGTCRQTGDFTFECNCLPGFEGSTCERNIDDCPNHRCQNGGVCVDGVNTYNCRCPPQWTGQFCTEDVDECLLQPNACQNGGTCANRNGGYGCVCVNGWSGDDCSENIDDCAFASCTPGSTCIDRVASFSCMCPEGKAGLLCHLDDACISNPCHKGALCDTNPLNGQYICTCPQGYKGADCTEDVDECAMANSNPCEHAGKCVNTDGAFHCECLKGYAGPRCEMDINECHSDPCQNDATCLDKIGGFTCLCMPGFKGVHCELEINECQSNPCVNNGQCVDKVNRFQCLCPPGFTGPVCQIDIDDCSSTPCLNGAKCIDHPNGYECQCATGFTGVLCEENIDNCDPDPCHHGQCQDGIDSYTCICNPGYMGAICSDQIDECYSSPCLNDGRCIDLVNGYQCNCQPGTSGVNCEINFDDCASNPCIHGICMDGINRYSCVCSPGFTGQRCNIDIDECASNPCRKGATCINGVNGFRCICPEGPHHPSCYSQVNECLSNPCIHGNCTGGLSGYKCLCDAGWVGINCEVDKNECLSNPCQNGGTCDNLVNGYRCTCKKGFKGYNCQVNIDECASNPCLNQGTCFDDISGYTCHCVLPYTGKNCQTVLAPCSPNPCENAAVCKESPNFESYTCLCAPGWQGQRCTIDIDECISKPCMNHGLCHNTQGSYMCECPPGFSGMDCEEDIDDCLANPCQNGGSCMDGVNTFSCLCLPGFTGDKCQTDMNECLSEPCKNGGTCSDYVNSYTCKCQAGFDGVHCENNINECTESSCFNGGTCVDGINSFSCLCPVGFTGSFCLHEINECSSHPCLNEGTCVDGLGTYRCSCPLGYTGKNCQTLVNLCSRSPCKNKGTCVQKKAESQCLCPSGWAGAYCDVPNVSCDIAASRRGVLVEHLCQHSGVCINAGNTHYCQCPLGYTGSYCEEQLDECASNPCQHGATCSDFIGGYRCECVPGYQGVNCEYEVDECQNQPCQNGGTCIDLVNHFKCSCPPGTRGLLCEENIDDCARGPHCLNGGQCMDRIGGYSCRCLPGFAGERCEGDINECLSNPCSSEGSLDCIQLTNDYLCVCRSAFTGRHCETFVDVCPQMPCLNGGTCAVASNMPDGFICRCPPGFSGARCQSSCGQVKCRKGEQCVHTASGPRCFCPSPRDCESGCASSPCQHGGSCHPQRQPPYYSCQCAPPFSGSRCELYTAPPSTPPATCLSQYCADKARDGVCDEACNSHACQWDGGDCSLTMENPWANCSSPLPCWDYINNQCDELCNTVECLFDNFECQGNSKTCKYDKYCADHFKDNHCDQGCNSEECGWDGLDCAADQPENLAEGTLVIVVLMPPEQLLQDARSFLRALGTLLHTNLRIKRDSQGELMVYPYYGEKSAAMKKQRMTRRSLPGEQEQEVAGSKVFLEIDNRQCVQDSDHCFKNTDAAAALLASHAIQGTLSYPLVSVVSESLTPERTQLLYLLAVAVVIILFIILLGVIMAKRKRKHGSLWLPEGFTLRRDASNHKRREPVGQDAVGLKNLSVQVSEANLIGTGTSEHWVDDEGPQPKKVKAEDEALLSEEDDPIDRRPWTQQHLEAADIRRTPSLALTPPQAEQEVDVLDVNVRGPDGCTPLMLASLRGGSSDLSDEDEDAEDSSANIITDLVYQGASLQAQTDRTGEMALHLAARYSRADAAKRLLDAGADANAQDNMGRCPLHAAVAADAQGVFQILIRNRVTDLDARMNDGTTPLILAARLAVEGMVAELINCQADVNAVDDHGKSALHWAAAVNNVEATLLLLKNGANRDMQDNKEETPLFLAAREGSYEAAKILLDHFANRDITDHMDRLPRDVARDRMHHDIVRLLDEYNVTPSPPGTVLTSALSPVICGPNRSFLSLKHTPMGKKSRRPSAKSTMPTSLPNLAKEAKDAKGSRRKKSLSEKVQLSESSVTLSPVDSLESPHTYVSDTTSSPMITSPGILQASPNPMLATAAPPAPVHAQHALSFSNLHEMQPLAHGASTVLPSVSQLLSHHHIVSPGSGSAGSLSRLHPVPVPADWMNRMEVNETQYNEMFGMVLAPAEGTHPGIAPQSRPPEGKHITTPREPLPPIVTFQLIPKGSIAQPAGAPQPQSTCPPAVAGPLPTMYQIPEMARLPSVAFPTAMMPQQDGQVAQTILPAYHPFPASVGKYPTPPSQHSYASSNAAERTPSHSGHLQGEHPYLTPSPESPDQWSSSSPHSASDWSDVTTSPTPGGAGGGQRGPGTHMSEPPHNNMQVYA

With `C[n+]1ccc2ccc(O)cc2c1`, the composite z-score in experiment [1] is -0.201; in experiment [2], 1.46; in experiment [3], -0.081; in experiment [4] it was 0.0493; in experiment [5], 0.12; in experiment [6], 0.615. Besides, the composite z-score is 0.767 in [7]; -0.173 in experiment [9]; -0.0994 in experiment [10]; 1.56 in [11]; 1.14 in [15]; -0.0562 in experiment [17]. Moreover, the values for the composite z-score in experiment [18], in experiment [19] and in experiment [20] were 1.01, 1.05 and -0.0453, respectively. Moreover, the z-score in experiment [8] was 1.53 (inactive); in experiment [12], 0.0119 (inactive); in experiment [13], -0.208 (inactive); in experiment [14] it was 2.96 (inactive); in experiment [16], -0.992 (inactive).
As to `CN(C)CCCCNC(=O)[C@@H]1C[C@@H]2C(=O)N[C@@H](CCCCN)C(=O)N2[C@@H]1c1cccc(OCCO)c1`, the composite z-score was 1.24 in [1]; -0.719 in [2]; -0.138 in experiment [3]; -0.347 in experiment [4]; -0.573 in experiment [5]; 2.07 in experiment [6]. Besides, the composite z-score in experiment [7] amounted to 1.3; in experiment [9], 0.145; in [10] it was 0.424; in experiment [11], 1.02; in experiment [15] it was 3.58; in experiment [17], 0.197. Besides, the composite z-score was -0.989 in experiment [18], 0.37 in experiment [19] and -0.223 in experiment [20]. In addition, the z-score in [8] is 3.31 (inactive); in experiment [12], -0.0533 (inactive); in experiment [13], 0.286 (inactive); in experiment [14], -0.363 (inactive); in experiment [16] it was -0.285 (inactive).
For `Cc1c(NC(=O)/C(C#N)=C/C=C/c2ccccc2)c(=O)n(-c2ccccc2)n1C`, the composite z-score in experiment [1] is -0.438; in [2], -0.0022; in experiment [3] it was -0.0035; in [4], 0.286; in [5], 0.654; in [6] it was 0.757. In addition, the composite z-score in experiment [7] was 0.825; in experiment [9] it was 0.003; in [10], 0.237; in [11] it was 0.311; in [15], 0.396; in experiment [17], -0.31. In addition, the composite z-score was 0.244 in [18], 0.478 in experiment [19] and -0.0293 in experiment [20]. Besides, the z-score is 4.07 (inactive) in experiment [8]; 0.243 (inactive) in experiment [12]; -0.678 (inactive) in experiment [13]; 0.561 (inactive) in [14]; 1.94 (inactive) in experiment [16].
Regarding `CC1CC/C=C\[C@H]2OC34C=CCN(c5ccc6ccccc6c5)C(=O)[C@H]3N(CCCCCO)C(=O)[C@@H]4C2C(=O)O1` (stereo not given in full), the composite z-score in experiment [1] was -0.46; in experiment [2], -0.0205; in experiment [3] it was -0.159; in [4], -1.01; in experiment [5] it was -1.04; in [6] it was -0.712. In addition, the composite z-score is -0.734 in experiment [7]; -0.818 in [9]; -0.306 in [10]; -0.712 in [11]; -1.87 in [15]; 0.182 in experiment [17]. For the same compound, the composite z-score in [18] is -1.21; in [19], -0.7; in experiment [20], -0.233. Also, the z-score was 0.772 (inactive) in experiment [8]; 0.231 (inactive) in experiment [12]; 0.0271 (inactive) in experiment [13]; -0.32 (inactive) in [14]; -0.603 (inactive) in experiment [16].
`C=C(C(=O)CC[C@@H](OC(C)=O)c1ccc(OCCO)cc1)C(C)C`: the composite z-score in [1] was 0.0823; in experiment [2] it was 0.366; in experiment [3], -0.0676; in [4], 0.853; in experiment [5], 0.146; in experiment [6] it was 0.845. Moreover, the composite z-score in [7] is 1.19; in experiment [9], -0.193; in experiment [10] it was -0.287; in experiment [11], 0.387; in experiment [15], 1.45; in experiment [17], -0.114. For the same compound, the composite z-score is -0.053 in experiment [18], -0.054 in experiment [19] and 0.0073 in experiment [20]. Further, the z-score in experiment [8] was 2.4 (inactive); in [12], -1.33 (inactive); in experiment [13] it was -1.38 (inactive); in [14], -0.423 (inactive); in [16] it was 0.278 (inactive).

The values above are taken from PubChem BioAssay.
